Where “and” joins values, the source holds several entries; their conditions need not be identical. Equal entries are not always repeated. The campaign covered roughly 5,500 compounds. About 2,000 (36%) were called active. Inconclusive results (about 18%) are left out. Rule as the data show it: active = normalized growth mostly below about 0.91 (no sharp cut-off); inconclusive = no clear call, values can overlap the other calls; inactive = mostly above about 0.92. This is one part of the list.
Assay: chemical genetic growth profiling, strain panel (AID 1159580);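 also: tested at 20 µM; growth read once vehicle control cultures reached saturation at 30 °C; 1 = growth at the plate median or of vehicle wells; lower values mean less growth of the strain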
Settings: S. cerevisiae deletion strains, growth OD

Measured: normalized growth

CCN(CC)CCOC(=O)C(Cc1cccc2ccccc12)CC1CCCO1 (stereo not given)
inactive: locus YAL013W, strain DEP1, active compounds read low 1.03 | locus YAL021C, strain ccr4, active compounds read low 1 | locus YAL026C, strain drs2, active compounds read low 1.01 | locus YAL030W, strain snc1, active compounds read low 0.998 | locus YBL061C, strain skt5, active compounds read low 1.01 | locus YBR009C, strain hhf1, active compounds read low 1.01 | locus YBR021W, strain FUR4, active compounds read low 1.02 | locus YBR023C, strain chs3, active compounds read low 1.01 | locus YBR171W, strain sec66, active compounds read low 1.02 | locus YBR229C, strain ROT2, active compounds read low 1 | locus YBR231C, strain swc5, active compounds read low 0.995 | locus YBR279W, strain paf1, active compounds read low 1.01 | locus YCL011C, strain gbp2, active compounds read low 1.01 | locus YCL016C, strain dcc1, active compounds read low 1.01 | locus YCL029C, strain bik1, active compounds read low 1.01 | locus YCL061C, strain MRC1, active compounds read low 1.01 | locus YCL069W, strain vba3, active compounds read low 1.01 | locus YCR088W, strain abp1, active compounds read low 1 | locus YDL005C, strain med2, active compounds read low 1.01 | locus YDL035C, strain GPR1, active compounds read low 1.02 | locus YDL040C, strain nat1, active compounds read low 1.01 | locus YDL074C, strain BRE1, active compounds read low 1.02 | locus YDL101C, strain DUN1, active compounds read low 1 | locus YDL134C, strain PPH21, active compounds read low 1.01 | locus YDL185W, strain tfp1, active compounds read low 1.01 | locus YDL192W, strain arf1, active compounds read low 1.01 | locus YDR001C, strain nth1, active compounds read low 1.01 | locus YDR069C, strain doa4, active compounds read low 1.02 | locus YDR101C, strain arx1, active compounds read low 1.02 | locus YDR137W, strain rgp1, active compounds read low 1.07 | locus YDR159W, strain sac3, active compounds read low 1.02 | locus YDR162C, strain NBP2, active compounds read low 1.02 | locus YDR195W, strain ref2 0.996 | locus YDR297W, strain sur2, active compounds read low 1.01 | locus YDR318W, strain mcm21, active compounds read low 1 | locus YDR334W, strain swr1, active compounds read low 1.01 | locus YDR335W, strain msn5, active compounds read low 1.01 | locus YDR388W, active compounds read low 1.01 | locus YDR392W, strain spt3, active compounds read low 1.01 | locus YDR502C, strain sam2, active compounds read low 1.01 | locus YEL003W, strain gim4, active compounds read low 1.01 | locus YEL037C, strain rad23, active compounds read low 1.01 | locus YEL061C, strain CIN8 (second series), active compounds read low 1.01 | locus YEL061C, strain CIN8, active compounds read low 1.01 | locus YER015W, strain faa2, active compounds read low 1.01 | locus YER016W, strain bim1, active compounds read low 1.01 | locus YER110C, active compounds read low 0.99 | locus YER111C, strain swi4, active compounds read low 1.01 | locus YER155C, strain BEM2 (second series), active compounds read low 1.01 | locus YER155C, strain BEM2, active compounds read low 1 | locus YER167W, strain BCK2, active compounds read low 1.01 | locus YFR010W, strain ubp6, active compounds read low 1.02 | locus YGL078C, strain dbp3, active compounds read low 1.02 | locus YGL086W, strain mad1, active compounds read low 1.01 | locus YGL167C, strain pmr1, active compounds read low 1.01 | locus YGL173C, strain kem1, active compounds read low 1.01 | locus YGL227W, strain vid30, active compounds read low 1 | locus YGL240W, strain doc1, active compounds read low 1.01 | locus YGL248W, strain PDE1, active compounds read low 1.01 | locus YGL253W, strain hxk2, active compounds read low 1.01 | locus YGR078C, strain PAC10, active compounds read low 1.03 | locus YGR135W, strain pre9, active compounds read low 0.998 | locus YGR252W, strain gcn5, active compounds read low 1.02 | locus YHR013C, strain ard1, active compounds read low 1.01 | locus YHR027C, strain rpn1, active compounds read low 1.01 | locus YHR030C, strain SLT2, active compounds read low 1.01 and 0.997 | locus YHR079C, strain IRE1 (second series), active compounds read low 1 | locus YHR079C, strain IRE1, active compounds read low 0.985 | locus YHR094C, strain hxt1, active compounds read low 0.997 | locus YHR129C, strain ARP1, active compounds read low 1.01 | locus YHR142W, strain chs7, active compounds read low 1.02 | locus YHR200W, strain rpn10, active compounds read low 1.01 | locus YIL066C, strain RNR3, active compounds read low 1.03 | locus YIL073C, strain SPO22, active compounds read low 1.08 | locus YIL125W, strain kgd1, active compounds read low 1 | locus YIR030C, strain dcg1, active compounds read low 1.01 | locus YJL092W, strain hpr5, active compounds read low 1.01 | locus YJL095W, strain BCK1 (second series), active compounds read low 1 | locus YJL095W, strain BCK1, active compounds read low 1.03 and 0.993 | locus YJL115W, strain asf1, active compounds read low 1 | locus YJL129C, strain trk1, active compounds read low 0.998 | locus YJL134W, strain LCB3, active compounds read low 1 | locus YJL154C, strain vps35, active compounds read low 1.01 | locus YJL164C, strain tpk1, active compounds read low 1.01 | locus YJL166W, strain qcr8, active compounds read low 1 | locus YJL168C, strain set2, active compounds read low 0.998 | locus YJL187C, strain SWE1 (second series), active compounds read low 1.02 | locus YJL187C, strain SWE1, active compounds read low 1.01 | locus YJR043C, strain POL32, active compounds read low 1.02 | locus YJR066W, strain TOR1, active compounds read low 0.95 | locus YKL009W, strain mrt4, active compounds read low 0.989 | locus YKL068W, active compounds read low 1 | locus YKL085W, strain MDH1 (second series), active compounds read low 1 | locus YKL085W, strain MDH1, active compounds read low 1 | locus YKL160W, strain elf1, active compounds read low 1 | locus YKR001C, strain vps1, active compounds read low 1.01 | locus YKR026C, strain gcn3, active compounds read low 1.01 | locus YKR091W, strain srl3, active compounds read low 1 | locus YLL001W, strain dnm1, active compounds read low 0.999 | locus YLL026W, active compounds read low 1 | locus YLL041C, strain sdh2, active compounds read low 1.01 | locus YLR027C, strain aat2, active compounds read low 1.01 | locus YLR039C, strain RIC1, active compounds read low 1.11 | locus YLR058C, strain SHM2, active compounds read low 1.01 | locus YLR102C, strain apc9, active compounds read low 0.992 | locus YLR113W, strain HOG1, active compounds read low 0.986 | locus YLR221C, strain rsa3, active compounds read low 1.01 | locus YLR258W, strain gsy2, active compounds read low 1 | locus YLR262C, strain YPT6 (second series), active compounds read low 1.03 | locus YLR262C, strain YPT6, active compounds read low 1.06 | locus YLR268W, strain sec22, active compounds read low 1.02 | locus YLR320W, strain mms22, active compounds read low 1.03 | locus YLR330W, strain CHS5, active compounds read low 1.01 | locus YLR342W, strain FKS1 (second series), active compounds read low 1.02 | locus YLR342W, strain FKS1, active compounds read low 1.01 | locus YLR357W, strain rsc2, active compounds read low 0.998 | locus YLR370C, strain arc18, active compounds read low 1.01 | locus YLR371W, strain rom2, active compounds read low 1.01 | locus YLR384C, strain iki3, active compounds read low 1.02 | locus YLR418C, strain cdc73, active compounds read low 1.02 | locus YML016C, strain PPZ1, active compounds read low 1 | locus YML032C, strain rad52, active compounds read low 1.01 | locus YML120C, strain ndi1, active compounds read low 1 | locus YML124C, strain tub3, active compounds read low 1 | locus YMR058W, strain fet3, active compounds read low 1.01 | locus YMR078C, strain ctf18, active compounds read low 1.02 | locus YMR125W, strain sto1, active compounds read low 1.01 | locus YMR129W, active compounds read low 1.01 | locus YMR205C, strain PFK2, active compounds read low 1.02 | locus YMR223W, strain ubp8, active compounds read low 1.02 | locus YMR231W, strain pep5, active compounds read low 1.02 | locus YMR307W, strain GAS1, active compounds read low 0.965 | locus YNL067W, strain RPL9B, active compounds read low 1.03 | locus YNL071W, strain lat1, active compounds read low 1.01 | locus YNL153C, strain GIM3, active compounds read low 1.03 | locus YNL183C, strain NPR1, active compounds read low 0.939 | locus YNL209W, strain ssb2, active compounds read low 1.02 | locus YNL233W, strain BNI4, active compounds read low 1.03 | locus YNL248C, strain rpa49, active compounds read low 1.01 | locus YNL250W, strain rad50, active compounds read low 1.01 | locus YNL271C, strain bni1, active compounds read low 0.998 | locus YNL298W, strain CLA4, active compounds read low 0.998 | locus YNL307C, strain MCK1, active compounds read low 1.02 | locus YNL322C, strain KRE1 (second series), active compounds read low 0.996 | locus YNR049C, strain mso1, active compounds read low 0.997 | locus YNR052C, strain pop2, active compounds read low 0.993 | locus YOL006C, strain TOP1, active compounds read low 1.14 | locus YOL012C, strain htz1 0.825 | locus YOL147C, strain pex11, active compounds read low 1 | locus YOR001W, strain rrp6, active compounds read low 1.01 | locus YOR061W, strain CKA2, active compounds read low 1.01 | locus YOR069W, strain VPS5, active compounds read low 1 | locus YOR070C, strain gyp1, active compounds read low 1 | locus YOR080W, strain dia2, active compounds read low 1 | locus YOR083W, strain WHI5, active compounds read low 1.01 | locus YOR106W, strain vam3, active compounds read low 0.998 | locus YOR136W, strain idh2, active compounds read low 1.01 | locus YOR144C, strain elg1, active compounds read low 1 | locus YOR184W, strain ser1, active compounds read low 1.01 | locus YOR231W, strain MKK1, active compounds read low 0.978 | locus YOR265W, strain rbl2, active compounds read low 1 | locus YOR270C, strain vph1, active compounds read low 1.03 | locus YOR290C, strain snf2, active compounds read low 1 | locus YOR316C, strain cot1, active compounds read low 1.01 | locus YPL051W, strain arl3, active compounds read low 1 | locus YPL055C, strain LGE1, active compounds read low 1.02 | locus YPL078C, strain atp4, active compounds read low 1.01 | locus YPL106C, strain sse1, active compounds read low 1.01 | locus YPL240C, strain hsp82, active compounds read low 1 | locus YPL256C, strain CLN2, active compounds read low 0.964 | locus YPR119W, strain clb2, active compounds read low 0.996 | locus YPR141C, strain kar3, active compounds read low 1.01 | locus YPR163C, strain tif3, active compounds read low 1.01 | locus YPR167C, strain met16, active compounds read low 1 | strain wtn01, active compounds read low 1
